Hits are enriched below; roughly 19% of the tested compounds scored in any of these assays.
KB-V1 cytotox – KB-V1 MDR subline cytotoxicity. KB-V1 MDR cells viability, CellTiter-Glo, 72 h. Potency, µM (titrated, usually from 46.1 µM), hits mostly cytotoxic. hit rate 3.4% among 400,000; note: nearly all actives have a fitted effect of over 60% in size
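Cells of the MDR subline KB-V1 are plated, dosed with compound at multiple concentrations, and incubated 72 h at 37 degrees C; CellTiter-Glo is then added and luminescence read after 10 min.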
HT1080 IDH1KD tx – HT-1080 IDH1 knockdown cell toxicity (counter line) | HT-1080 IDH1 knockdown viability, ATP luminescence, 48 h | hit rate 2% among 360,000 | AID 686971 | Potency, µM (doses to about 46.1 µM), without a hit: at the highest dose activity, negative = toxicity, actives largely listed as cytotoxic;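 note: 0% = DMSO wells and -100% = cell-free medium wells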
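Assay cells: HT-1080 with IDH1 knockdown, 750 per well, RPMI/5% FBS. Exposure: 48 h at 37 °C following 2 h pre-incubation. Read: CellTiter-Glo luminescence; fitted concentration-response, curve class assigned.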
KB-3-1 cytotox – kills parental KB-3-1 adenocarcinoma cells; Potency, µM (titrated, usually from 46.1 µM), most hits filed as cytotoxic; hit rate 1.4% among 400,000; AID 1347075; KB-3-1 viability, CellTiter-Glo ATP luminescence, 72 h; note: nearly all actives have a fitted effect of over 60% in size
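Screening of KB-3-1 cells (DMEM, 10% FBS, phenol-red free) ran from lowest to highest compound concentration; after 72 h at 37 °C viability was read luminescently and curves fitted.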
HT1080-NT tox – kills 2HG-producing HT-1080-NT fibrosarcoma cells; HT-1080-NT fibrosarcoma viability, CellTiter-Glo ATP luminescence, 48 h; Potency, µM (titrated, usually from 46.1 µM), without a hit: at the highest dose activity, negative = less viability, most hits filed as cytotoxic; hit rate 1.6% among 360,000; AID 686970;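 note: NT is the 2HG producing partner of a matched IDH1 knockdown line; 0% = DMSO-treated cells and -100% = media-only wells without cells; nearly all actives have a fitted effect of over 55% in size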
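Fibrosarcoma NT cells, 750 per well in 5% FBS RPMI, were exposed to compound for 48 hours. Viability: CellTiter-Glo luminescence.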
DT40 TDP1 no CPT – qHTS for Inhibitors of human tyrosyl-DNA phosphodiesterase 1 (TDP1): qHTS in cells in absence of CPT | hit rate 15% among 420,000 | DT40 Tdp1-/- hTDP1 cells, no CPT, ATP luminescence, 48 h | Potency, µM (doses to about 46.2 µM), without a hit: at the highest dose activity change, negative = growth inhibition, most hits filed as inhibitors; note: nearly all actives have a fitted effect of over 55% in size
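Growth of hTDP1-complemented DT40 Tdp1-knockout cells is measured by ATP luminescence after at least 48 hr compound exposure at 37 °C, with DMSO substituting for the 20 nM CPT used in the parallel screen.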
DT40 TDP1 CPT – growth inhibition of DT40 Tdp1-/-;hTDP1 cells with camptothecin (screen for TDP1 inhibitors); chicken DT40 Tdp1-/-;hTDP1 cells + 20 nM CPT, ATP luminescence, 48 h; Potency, µM (titrated, usually from 46.2 µM), without a hit: at the highest dose activity change, negative = growth inhibition, most hits filed as inhibitors; hit rate 12% among 420,000; AID 686979; note: nearly all actives have a fitted effect of over 55% in size
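Chicken DT40 Tdp1-/- cells stably complemented with human TDP1 were seeded at 400 cells/well in medium containing 20 nM camptothecin, exposed to pin-transferred compounds, and grown at 37 °C for at least 48 hr. Viability was read as ATP luminescence.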
Starred values were filed as active, the others as inactive; i = inactive; u = inconclusive; x = not tested or not shown. Calls come from the whole dose curve; as a rule, active = well fitted curve in the direction sought with a large enough effect; inconclusive = small, poorly fitted or top-dose-only effect, or another doubt; inactive = no such curve, though single readings can be large; an effect the other way counts as inactive or inconclusive. Unless noted, % is set by controls: 0 for no effect and ±100 for the full control effect; potency is the fitted concentration of half-maximal effect.

SMILES | KB-V1 cytotox | HT1080 IDH1KD tx | KB-3-1 cytotox | HT1080-NT tox | DT40 TDP1 no CPT | DT40 TDP1 CPT
CCS(=O)(=O)N1CCc2cc(C(=O)Nc3ccc(OC)c(Cl)c3)ccc21 | i | x | u | x | 18µM* | u
COCOCCn1cc(CN2CCS(=O)(=O)N(Cc3ccc(-c4ccc(F)cc4)cc3)C(C(C)C)C2=O)nn1 (stereo not given) | u | -30% | i | -15% | 18µM* | u
Cc1cccc(Nc2nc(N)c([N+](=O)[O-])c(N3CC(C)CC(C)C3)n2)c1 (stereo not given) | 21µM* | 21µM* | u | 16µM* | 18µM* | u
Cc1ccc(N2CC(C(=O)Nc3ccc(S(=O)(=O)NCC4CCCO4)cc3)CC2=O)cc1C (stereo not given) | i | -21% | i | -20% | u | -15%
O=C(c1cn(-c2ccccc2)nc1-c1cccs1)N(CCO)Cc1ccccc1 | i | -18% | i | -23% | 18µM* | -29%
OC(c1ccccc1)c1nc2ccccc2n1Cc1c(F)cccc1Cl (stereo not given) | i | x | i | x | u | u
Cc1cccc(C2=NOC(=O)/C2=C\c2ccccc2F)c1 | i | 2% | i | -1% | 2.6µM* | -24%
CCn1c(SCC(=O)NC2CCCCC2)nc2c(c1=O)SC(C)C2 (stereo not given) | 2.3µM* | 4% | i | -5% | u | u
O=C(Nc1nc2ccccc2[nH]1)C1CC1 | 10µM* | u | u | u | u | u
CCN(CC)CCNC(=O)c1sc2nc(C)cc(C)c2c1-n1cccc1 | i | x | i | x | u | u
COc1cccc(C2=CC(c3cccc(OC)c3OC)n3nnnc3N2)c1 (stereo not given) | u | 16µM* | i | u | 16µM* | 12µM*
Cc1cc(Cl)ccc1NC(=S)NCC(C)C | i | -1% | i | 2% | 29µM* | u
Cc1cc2nc(C)n(CCCN)c2cc1C | i | 2% | i | -11% | 18µM* | 23µM*
CCS(=O)(=O)CCSc1nc(-c2ccc(Br)cc2)cc(-c2ccccc2)c1C#N | i | x | i | x | -14% | -15%
CC(/C=N/NC(=O)c1cc(-c2cccnc2)nc2c1c(C)nn2-c1ccccc1)=C\c1ccccc1 | i | -5% | i | -5% | 13µM* | 18µM*
O=C(O)CSC1CC(=O)N(c2ccc(Cl)c(Cl)c2)C1=O (stereo not given) | i | 17% | i | 13% | -27% | -5%
CC1(C)CC(=O)C2=C(C1)OC1=C(C(=O)CC(C)(C)C1)C2c1ccccc1 | i | 12% | i | 6% | -16% | -19%
COc1ccc(N(CC(=O)NCc2ccco2)S(C)(=O)=O)cc1Cl | u | 1% | i | 8% | -2% | 15%
C=C(C)C(=O)NNc1ccccc1 | i | 21µM* | i | 7.3µM* | 7.3µM* | 5.2µM*
O=C(N/N=C/c1ccccn1)c1cccc(S(=O)(=O)N2CCCC2)c1 | i | -6% | i | -15% | -24% | -11%
Cc1cc(C(=O)N/N=C/c2ccncc2)c2ccccc2n1 | i | -25% | i | -3% | -3% | -1%
Cc1nc(-c2ccc(S(=O)(=O)Nc3ccc(C)c(N(C)C)c3)cc2)co1 | u | x | 18µM* | x | 18µM* | 7.3µM*
C=CCn1c(SC(C)C#N)nc2ccccc2c1=O (stereo not given) | i | x | i | x | u | 0%
CCCCCCN1CCN(C2CN(Cc3cn(Cc4ccc(C)cc4)nn3)S(=O)(=O)C2)CC1 (stereo not given) | u | 23µM* | i | -21% | 26µM* | u
COCCNC(=S)NCc1ccc2[nH]c3c(c2c1)CCCC3 | u | -19% | i | -21% | -26% | -15%
SMILES | KB-V1 cytotox | HT1080 IDH1KD tx | KB-3-1 cytotox | HT1080-NT tox | DT40 TDP1 no CPT | DT40 TDP1 CPT
O=C(Nc1ccccc1)N1CC[C@@]2(CCCN(C(=O)c3cccc(F)c3)C2)C1 | x | x | x | x | -2% | 6%
COc1cc(/C=C(/C#N)C(=O)NCCc2c[nH]c3ccccc23)ccc1OCc1ccccc1F | u | -8% | u | -2% | u | 12µM*
COc1cc(CNC(=O)Nc2nc(C(N)Cc3ccc(Cl)cc3)cs2)cc(OC)c1OC (stereo not given) | i | u | u | 6.5µM* | 18µM* | u
COc1ccccc1C(=O)N1CCN(c2nc3cc(C)c(C)cc3cc2C#N)CC1 | i | u | u | u | 16µM* | 18µM*
Cc1c(C(=O)Nc2ccc(F)cc2)nnn1-c1cccc(C(F)(F)F)c1 | u | -9% | i | -6% | 9.2µM* | 7.3µM*
COc1ccc(NC(=O)CN(C)C(=O)c2cn(-c3ccccc3)nc2-c2ccc(F)cc2)cc1 | u | -12% | u | -21% | u | u
Cc1ccc(S(=O)(=O)N2CCN(Cc3cc(Br)ccc3O)CC2)cc1 | i | x | i | x | u | 18µM*
CC(=O)c1ccc(NC(=O)c2ccc(CN3C(=O)CCn4nc(C)cc43)cc2)cc1 | i | x | i | x | -5% | -10%
Clc1ccc(C[n+]2cc(-c3ccccc3)n3c2CCCCC3)c(Cl)c1 | u | 16µM* | 2.1µM* | 15µM* | 0.26µM* | 0.46µM*
COC(=O)c1ccc(Cn2nc(C)c(Cl)c2C)o1 | i | 9% | i | 5% | 0% | -10%
COc1ccc(NC(=O)CN(C)C(=O)/C=C/c2cn(-c3ccccc3)nc2-c2ccc(C)cc2)cc1 | i | -10% | i | -13% | 21µM* | u
COc1cccc2nccc(/C=C/c3ccc(N(C)C)cc3)c12 | u | x | u | x | 13µM* | 32µM*
Cc1ccc(S(=O)(=O)N(C)C[C@H]2Oc3ccc(NC(=O)Nc4c(C)noc4C)cc3CC(=O)N([C@@H](C)CO)C[C@@H]2C)cc1 | u | 10% | i | 0% | 7% | -21%

Screening data from PubChem BioAssay.
